In all, about 53,000 sequences went through this assay and about 3,700 (7%) were called active.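 Rule for the calls: active = gene knockdowns whose robust z-score for IL-1 alpha signal is at least 2 or at most -2, so actives lie on both sides; inactive = the rest.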 The full list was thinned out, with actives kept by preference.
Experiment: Components of the Cytosolic LPS Sensing Pathway: Gene Identification via Genome-wide siRNA Screen;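 note: robust z of the log signal after scaling to non-targeting control siRNA wells of the plate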
Details: RAW264.7 macrophages, IL-1a HTRF, actives lie on both sides, screened at 100 nM (by protocol), cells primed 5 h with Pam3CSK4 first
In short: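 Supernatant IL-1a by HTRF from RAW264.7 cells primed with Pam3CSK4 (5 hours) and transfected with LipidA (24 hour) after 48h siRNA knockdown at 100 nM; cell viability checked with CellTiter-Glo.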

Sequence | z-score
GUAGAAGAUGGAAUUUUUGTT against Rpl22l1 | 0.048 (inactive)
GGUAACGAUGCUGGAAUUCTT against Sdcbp | 4.37 (active)
GGUGUUUCAUAUGGUUACUTT against Psma3 | -0.94 (inactive)
GCAUUUCACCUGGAGCCUUTT against Zfp108 | -1.11 (inactive)
GGCCCAGGAUAUUUUAGUUTT against Atg9b | -0.553 (inactive)
GGAAAAUGGAGCUGUGCUCTT against Prelid3a | 0.298 (inactive)
GACUCUUGUCCCAAGUGUUTT against Bloc1s4 | 0.144 (inactive)
UGUCAACUGACUGUAGUAATT against Zmynd12 | 1.66 (inactive)
GGAUAAGACCAUCAGAUUATT against Wdr31 | 1.18 (inactive)
CCAGCACGCUGAAGUCUGATT against Adam19 | 1.21 (inactive)
GGCCACAAAGACUCUGUGATT against Aamp | -2.25 (active)
GCUAUGGAUCAAAGAAUUATT against Senp1 | 0.204 (inactive)
GUGACUCCCAAACUCCUGATT against Olfr1180 | -1.81 (inactive)
CGGUCUGCUCUACAUUGUCTT against Nek4 | 1.39 (inactive)
GGGAGCAAAAGCUUUACUUTT against Prl3c1 | 2.25 (active)
GGAAAGAUCAUGGACAAGUTT against Dtna | 2.06 (active)
GCUUACUGUCCCUUAAGUUTT against Msantd1 | 2.45 (active)
CGUAGACAUGGCCUUUUUUTT against Dipk1c | -0.863 (inactive)
GGUUUUUCUGUCAAGUGCUTT against Lgr5 | -0.303 (inactive)
CGGUAAUCUUAUGACAACUTT against Gpc6 | 1.06 (inactive)
GGUAAGGUUACAGCACUGATT against Chac2 | -0.489 (inactive)
GCAGCUUCAAGAGAGCCAUTT against Rhbdl1 | -0.604 (inactive)
GCCGAGAUGAGCUCCUAAUTT against Krt27 | 1.29 (inactive)
GGAAAAACAGUGCAGAUGGTT against Smchd1 | 0.228 (inactive)
GGACAUCUCCUUGAUCUUGTT against Slc1a5 | -0.95 (inactive)
CCAGACAUGAUACUCCGGCTT against Tssk3 | 2.57 (active)
GGAGUUCAGGAAAAUUCUUTT against Fsd1l | 0.0551 (inactive)

Sequence | z-score
GCUGUUACUCAGCAGAGAGTT against Bach2 | -1.02 (inactive)
GGCUCUGUUGAAUGCAACGTT against Slc39a6 | -2.15 (active)
GGAAUAUUCAGAAUCCCUCTT against Tnfaip8l3 | -0.762 (inactive)
GGCAAUACUGGAAGGGUGUTT against Eps15 | -1.03 (inactive)
GAUUGUCACCACCUUAAGATT against Chchd5 | -0.964 (inactive)
GGAGCUGUCUAAUCAUAAUTT against Clasp2 | -0.109 (inactive)
GGAAAGACACAGAUAAUAATT against Arvcf | -1.28 (inactive)
GGAAUAUACCCUGAAACAUTT against Fam71d | 0.0244 (inactive)
GCUAUCUAGAGCCAAGAGCTT against Bahcc1 | 2.27 (active)
GGAGAGCUGCAUGAUUUCATT against Efcab2 | 3.67 (active)
GGAGAUAAUUGGUUUACAGTT against Vmn1r23 | -0.647 (inactive)
CCUUUUUCUGGAUUGGAAUTT against Klrd1 | -0.00525 (inactive)
CCGUAUGUAACCAUCAAAGTT against Ncf1 | 0.281 (inactive)
GGAAUGAGUUAGAAUAGCGTT against BC004004 | -0.923 (inactive)
CCUGGUGCCUUUAUCUACCTT against Ctxn1 | 0.907 (inactive)
CCUGUUUCGUAGAUUGUUUTT against Eftud2 | -0.35 (inactive)
CGUUUGAAUAAUUCAGAGUTT against Armcx2 | -0.152 (inactive)
GGAGACUUAUUGAGCAAGUTT against Usp44 | 4.42 (active)
GGUCUUACCUUUUGAAAAATT against Mtbp | 0.0999 (inactive)
GGGACAACCCAUCAACAAUTT against Catsper1 | -0.614 (inactive)
GCCACAUGGUUAAUAAGAGTT against Postn | -1.5 (inactive)
CCUUCUAAGAGAAAAACGUTT against Eps15 | 0.198 (inactive)
GGUGUUUUCUGUGCUGUGATT against Klhdc3 | -1.55 (inactive)
GGAAUGUGAAGAAGAAAUUTT against Dnttip2 | 2.03 (active)
GGCGGUCUUUAAGAUGCUCTT against Ubl7 | 2.12 (active)
GCUUCUAGGGACCUAUUAATT against Dhx30 | -0.0854 (inactive)
GGAAAGCUAAGGCUGUACUTT against Dnal1 | -0.103 (inactive)

Reference: PubChem BioAssay AID1508600 (Functional Genomics Laboratory (NCATS/FGL), 2020)
